What all share (experiment): NCI-60 one-dose screen, 48 h (100 = growth as untreated, 0 = no growth, -100 = all killed)
Details in all cases: 10 µM unless noted

In assay [1] the test system is SR leukemia.
For assay [2], the system named is RPMI-8226 leukemia.
For assay [3], the system named is OVCAR-8 ovarian.
The test system of assay [4] is OVCAR-5 ovarian.
Assay [5] has as its system OVCAR-4 ovarian.
The test system of assay [6] is SK-OV-3 ovarian.
In assay [7] the test system is IGROV1 ovarian.
For assay [8], the system named is OVCAR-3 ovarian.
For assay [9], the system named is HS 578T breast.
The subject of assay [10] is NCI/ADR-RES ovarian.

Compounds without any hit were thinned out: in the full panel of roughly 83,000, 20% have a hit.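 A percent growth of 40 corresponds to 60% growth inhibition; 0 means no net growth; -100 means all cells died. Active threshold: below 10.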 A number with no mark means an inactive call. Activity calls are given as the source filed them.

For the compound `O=C1CCCC=CC[C@H]2C=C(Cl)C(=O)C2=CC[C@H](CCCCC(F)(F)F)OC(=O)CCCC=CC[C@H]2C=C(Cl)C(=O)C2=CC[C@H](CCCCC(F)(F)F)OC(=O)CCCC=CC[C@H]2C=C(Cl)C(=O)C2=CC[C@H](CCCCC(F)(F)F)O1`, the growth in assay [1] was 11.6% [6.25 µM]; in [2], 4.9% [6.25 µM] (active); in assay [3] it was 8.78% [6.25 µM] (active); in assay [4] it was 140% [6.25 µM]; in assay [5] it was 68.7% [6.25 µM]; in [6], 119% [6.25 µM]. The growth in assay [7] was 43.7% [6.25 µM]; in assay [8] it was 14.3% [6.25 µM]; in assay [9], 81.9% [6.25 µM]; in [10], 97.6% [6.25 µM].

As for `COc1cc(-c2cc3ncccc3c3nc(OCCN(C)C)c4cccnc4c23)cc(OC)c1OC`, the growth was 8.77% (active) in assay [1]; -7.46% (active) in assay [2]; -5.22% (active) in assay [3]; 44.8% in assay [4]; -43.9% (active) in assay [5]; -10.8% (active) in [6]. Also, the growth in [7] is 9.72% (active); in [8] it was -25.6% (active); in assay [9] it was 14.4%; in assay [10], 5.27% (active).

For the compound `COc1cnc2c(c1)C(=O)c1c-2n(CCCNC2=NCCS2)c(=O)c2cc([N+](=O)[O-])ccc12`, the growth in assay [1] is -9.1% (active); in assay [2], -32.1% (active); in assay [3] it was -6.2% (active); in assay [4], 28.9%; in assay [5], -71.9% (active); in [6] it was 9.4% (active). Further, the growth was -0.756% (active) in assay [7], -71.1% (active) in [8], 69.9% in [9] and -8.56% (active) in assay [10].

With `COc1ccc(NC(=O)c2ccc3c(c2)nc(-c2cc4ccccc4[nH]c2=O)n3-c2cc(C(C)(C)C)[nH]n2)cc1`, the growth is 84.8% in assay [1]; 83.9% in assay [2]; 97.6% in assay [3]; 95.9% in assay [4]; 86.5% in assay [5]; 111% in [6]. Moreover, the growth in [7] was 80.7%; in assay [8] it was 100%; in [9], 80.9%; in [10], 103%.

Consider `COc1ccc2c(c1)c(-c1nc(-c3cn(C)c4ncccc34)cs1)cn2CCCN1CCCCC1`, for which the growth in [1] was -39.1% (active); in assay [2], -8.74% (active); in [3] it was 59.6%; in [4] it was 85.3%; in assay [5], 74.7%; in assay [6], 89.8%. The growth in assay [7] is 66.1%; in assay [8], -52.1% (active); in [9] it was 73.7%; in [10], 69.5%.

`O=Cc1nc2ccccc2[nH]1`: the growth in [1] was 83%; in [2], 96.9%; in [3], 100%; in assay [4] it was 104%; in assay [5] it was 110%; in [6], 94.2%. In addition, the growth in assay [7] was 107%; in assay [8] it was 111%; in assay [9], 95.4%; in assay [10] it was 106%.

With `COc1cc2nc(Cl)nc(Nc3cccc(C(=O)/C=C/c4ccccc4)c3)c2cc1OC`, the growth in [1] is 8.85% (active); in assay [2], -2.13% (active); in assay [3], 49.6%; in [4] it was 68.9%; in assay [5] it was 70.6%; in assay [6], 81.1%. For the same compound, the growth in assay [7] was 37.3%; in assay [8], 38.2%; in [9], 98.5%; in assay [10], 49.9%.

For `Clc1ccc2c(NCCNc3nc(-c4ccccc4)cc(-c4ccccc4)n3)ccnc2c1`, the growth in assay [1] was -19.4% (active); in assay [2], -34.4% (active); in assay [3] it was -70.6% (active); in assay [4] it was -79.7% (active); in assay [5], -66.4% (active); in [6] it was 83.6%. Further, the growth in assay [7] is -83.1% (active); in [8], -85.6% (active); in [9], -17.2% (active); in [10], -41.8% (active).

Regarding `C#CCN=C[C@]12CC[C@@H](C(=C)C)[C@@H]1[C@H]1CC[C@@H]3[C@@]4(C)CCC(=O)C(C)(C)[C@@H]4CC[C@@]3(C)[C@]1(C)CC2`, the growth was 36.5% in [1]; 33% in [2]; 57.2% in assay [3]; 115% in [4]; 53.5% in assay [5]; 91.8% in [6]. Further, the growth is -10.9% (active) in [7], 62.3% in assay [8], 87.8% in [9] and 64.2% in assay [10].

With `COc1cnc2c(c1)C(=O)c1c-2n(CCCN2CCN(CCO)CC2)c(=O)c2cc([N+](=O)[O-])ccc12`, the growth is -12.5% (active) in assay [1]; 44.6% in assay [2]; 52.5% in assay [3]; 132% in assay [4]; 79.4% in assay [5]; 54.8% in assay [6]. For the same compound, the growth in assay [7] was 74.2%; in [8] it was 84.4%; in assay [9], 84.9%; in assay [10], 111%.

For `COc1ccc2c(c1)C(Br)=C(CCO)C2c1ccccc1` (stereo not given), the growth in [1] is 112%; in assay [2] it was 40.7%; in assay [3] it was 86.1%; in assay [4], 78%; in assay [5], 87.3%; in [6], 78.1%. Besides, the growth in [7] was 83.5%; in [8] it was 26%; in assay [9] it was 35.7%; in assay [10] it was 65.1%.

With `O=[N+]([O-])c1ccc(N/N=C(\C(=N/Nc2ccc([N+](=O)[O-])cc2[N+](=O)[O-])c2ccccc2)c2ccccc2)c([N+](=O)[O-])c1`, the growth was -1.67% (active) in [1]; 93.3% in assay [2]; 87.6% in assay [3]; 98.4% in [4]; 5.4% (active) in assay [5]; 106% in assay [6]. For the same compound, the growth in [7] was 92.3%; in [8], 84%; in assay [9] it was 74.4%; in [10], 90.4%.

Consider `COc1ccc2c(c1)c(-c1nc(-c3c[nH]c4ncccc34)cs1)cn2CCN`, for which the growth in assay [1] is 0.217% (active); in assay [2], 52.7%; in assay [3] it was 70.5%; in assay [4], 88.6%; in assay [5] it was 57.1%; in assay [6], 60.7%. In addition, the growth was 30.4% in assay [7], 70.5% in [8], 62.3% in [9] and 84.1% in assay [10].

In the case of `CC1(C)[C@@H](O)CC[C@]2(C)[C@H]3CC[C@@H]4[C@H]5[C@H](C(=O)/C=C/c6ccc(C(F)(F)F)cc6)CC[C@]5(CO)CC[C@@]4(C)[C@]3(C)CC[C@@H]12`, the growth in [1] is 17.8%; in assay [2] it was 28.2%; in [3] it was 55.7%; in assay [4], 109%; in [5], 38.4%; in [6], 98.6%. Besides, the growth was 61.5% in assay [7], 51.8% in [8], 59.6% in [9] and 70.5% in assay [10].

With `O=C1c2cc3c(cc2-c2c1c1ccc(Cl)cc1c(=O)n2C[C@H](O)[C@@H](O)[C@H](O)CO)OCO3`, the growth was 0.866% (active) in assay [1]; 0.957% (active) in [2]; 1.03% (active) in assay [3]; -2.44% (active) in [4]; 18.6% in assay [5]; -23.1% (active) in [6]. Besides, the growth in assay [7] is 9.99% (active); in assay [8], -10.4% (active); in assay [9], 11.3%; in assay [10], 7.03% (active).

As to `COC(c1ccccc1)(c1ccccc1)c1ccccc1`, the growth in assay [1] was 114%; in assay [2] it was 171%; in assay [3], 98.8%; in [4], 113%; in assay [5], 99.3%; in assay [6], 107%. Further, the growth in [7] was 123%; in [8] it was 108%; in assay [9], 103%; in assay [10] it was 108%.

With `O=C1Nc2ccccc2/C1=C/c1cn(CCCn2c3ccccc3c(=O)c3ccccc32)c2ccccc12`, the growth was 84% in [1]; 90% in assay [2]; 85% in assay [3]; 103% in assay [4]; 88.1% in assay [5]; 86.6% in [6]. The growth in assay [7] is 45.8%; in [8] it was 84.9%; in [9], 85.2%; in assay [10] it was 90.3%.

Turning to `COc1cccc(-c2nn(-c3ccccc3)cc2-c2ccnc(NCCCNS(=O)(=O)c3cccc(F)c3)c2)c1`, the growth in assay [1] is -7.52% (active); in assay [2], 14.3%; in assay [3] it was 12.1%; in [4], 61.3%; in assay [5], 34%; in assay [6], 40.9%. Besides, the growth is 29.6% in assay [7], 46.5% in assay [8], 32% in [9] and 12.7% in assay [10].

As to `C=C1C(=O)O[C@H]2[C@H]1CC/C(COC(=O)NCc1cc3ccccc3[nH]1)=C\CC[C@@]1(C)O[C@@H]21`, the growth in assay [1] was -2.88% (active); in [2], -32.8% (active); in assay [3], 6.1% (active); in assay [4], 26.2%; in [5], -0.221% (active); in assay [6], 86.7%. Besides, the growth in assay [7] is -20.5% (active); in assay [8], -54.4% (active); in assay [9], 79.3%; in assay [10], 71.4%.

In the case of `O=C(CCCCCn1c2ccccc2c2c3c(c4c5ccccc5[nH]c4c21)C(=O)N(O)C3=O)N1CCOCC1`, the growth in assay [1] is 8.26% (active); in assay [2] it was 14.9%; in [3], 41.7%; in [4], 116%; in assay [5], 64.5%; in assay [6] it was 70.4%. Besides, the growth in [7] was -26.5% (active); in [8] it was 40.9%; in assay [9], 66.5%; in assay [10], 73.7%.

For the compound `COc1cc(/C=C/c2cc(/C=C/c3ccc(O)c(OC)c3)n(-c3ccccc3)c(=O)n2)ccc1O`, the growth in assay [1] was 30.7%; in assay [2] it was 50.7%; in [3], 79.1%; in [4], 113%; in assay [5], 61.3%; in [6], 90.7%. Besides, the growth was 87% in [7], 72.3% in assay [8], 69.6% in assay [9] and 97.7% in [10].

With `CCCCn1c(-c2ccc(O)cc2)cn2c3c(=O)[nH]c(=O)n(C)c3nc12`, the growth is 31.1% in assay [1]; 84.7% in [2]; 91.7% in assay [3]; 111% in [4]; 82.2% in assay [5]; 77.9% in [6]. Further, the growth in [7] was 72.9%; in [8], 89.8%; in [9] it was 82.6%; in assay [10] it was 90.1%.

With `C=C(C)[C@@H]1CC[C@]2(C(=O)OC)CC[C@]3(C)[C@H](CC[C@@H]4[C@@](C)(CC/C(N)=N/O)[C@H](C(=C)C)CC[C@]43C)[C@@H]12`, the growth was 69.2% in assay [1]; 93% in assay [2]; 102% in assay [3]; 105% in [4]; 92.1% in [5]; 115% in [6]. The growth in assay [7] was 107%; in assay [8], 103%; in [9] it was 93.9%; in assay [10], 101%.

With `C[C@@H](Oc1ccc(C(=O)NS(=O)(=O)C(C)(C)C)cc1C(F)(F)F)c1ccc(Oc2ccccc2)cn1`, the growth in assay [1] is 29.7%; in assay [2] it was 71.5%; in assay [3], 41.2%; in assay [4], 86.5%; in [5], 67.2%; in [6] it was 69.6%. The growth was 37.4% in assay [7], 8.19% (active) in assay [8], 4.34% (active) in assay [9] and 66.4% in assay [10].

In the case of `N#C/C(=C\c1ccc(-c2ccc(Cl)cc2)o1)c1nc(-c2ccco2)cs1`, the growth in assay [1] was 95%; in assay [2] it was 64.7%; in [3], 97.5%; in assay [4], 61.8%; in assay [5], 4.22% (active); in assay [6], 90.9%. In addition, the growth in assay [7] is 68.1%; in assay [8], 106%; in [9], 102%; in [10], 97.4%.

(Values after PubChem BioAssay (NCI).)
